# Data from PubChem BioAssay (Tox21).
# Where “and” joins values, the source holds several entries; their conditions need not be identical. Equal values may be shown once. Records with an inconclusive call do not appear. Where a call stands in place of a potency, no number is given. Some structures have more than one record in an assay (separate samples or runs), and their calls can disagree. Calls of active or inactive are those of the source. Calls come from the whole dose curve; as a rule, active = well fitted inhibition curve with a large enough effect in the signal ratio in the repeat runs, with a control signal flat; inconclusive = weak or mixed curves, or effect the other way; inactive = flat fitted curve, though single readings scatter; the % refers to the signal ratio.
# Target: D(2) dopamine receptor (Homo sapiens) (UniProt P14416)
# Sequence (P14416 whole entry, looked up): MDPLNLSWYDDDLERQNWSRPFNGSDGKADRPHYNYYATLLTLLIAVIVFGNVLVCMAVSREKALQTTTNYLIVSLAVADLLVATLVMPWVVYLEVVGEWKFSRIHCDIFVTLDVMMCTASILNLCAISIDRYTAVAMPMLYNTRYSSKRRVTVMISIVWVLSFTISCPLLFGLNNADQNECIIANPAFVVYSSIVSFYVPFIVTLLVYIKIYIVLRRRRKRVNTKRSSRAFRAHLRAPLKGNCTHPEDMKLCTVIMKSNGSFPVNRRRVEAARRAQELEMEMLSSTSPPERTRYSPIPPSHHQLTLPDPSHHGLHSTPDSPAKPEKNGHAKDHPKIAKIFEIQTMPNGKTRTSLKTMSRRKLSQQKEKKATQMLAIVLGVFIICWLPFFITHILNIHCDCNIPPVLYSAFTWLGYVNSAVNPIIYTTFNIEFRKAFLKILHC
# Assay: Dopamine D2 receptor (DRD2) small molecule antagonists, cell-based qHTS assay (AID 1963595)
# Conditions: HEK293-DRD2 cAMP HTRF antagonist mode; series mostly up to 92.4 µM; activity change, negative = inhibition: at the top concentration
# Outline: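 Readout: HTRF cAMP, cAMP-d2 competing with cellular cAMP for anti-cAMP cryptate, read after 1 h. Cells: DRD2-HEK293. Conditions: 0.1 mM Ro20-1724, 12 nM quinpirole, 200 nM NKH477, 30 min RT.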
# Potency is the fitted concentration of half-maximal effect.
Structure (SMILES),Potency,"activity change, negative = inhibition"
CCCCCCCCCCCCN,inactive and 43.3 µM (active),
CC(O)CC(C)(C)O (stereo not given),inactive,
CCNc1ccccc1,inactive,
Nc1ccc(O)c(C(=O)O)c1,,2.15% [at 42.5 µM] (inactive)
O=C1CCc2ccccc2O1,inactive,
CC(=O)CCC=C(C)C,inactive,
CCO[Si](CCCNC(N)=O)(OCC)OCC,inactive,
C=C(C)C(=O)OCCOC(=O)C(=C)C,inactive,
C#C[C@]1(O)CC[C@H]2[C@@H]3CCC4=Cc5oncc5C[C@]4(C)[C@H]3CC[C@@]21C,inactive,
CC1(C)NC(=O)N(c2ccc([N+](=O)[O-])c(C(F)(F)F)c2)C1=O,inactive,
O=S(=O)(O)c1ccc(O)cc1,inactive,
CC(=O)Oc1c(C)c(C)c2c(c1C)CC[C@@](C)(CCC[C@H](C)CCC[C@H](C)CCCC(C)C)O2,inactive,
CC1(C)NC(=O)NC1=O,inactive,
O=C(C1CCCCC1)N1CC(=O)N2CCc3ccccc3C2C1 (stereo not given),inactive,
C[N+](C)(C)CCCCCC[N+](C)(C)C,inactive,
CCCCCC/C=C/CCCCCCCC(=O)O,inactive,
CC(C)=CCl,inactive,
C/C=C1/CC2C=CC1C2 (stereo not given),inactive,

Structure (SMILES),Potency,"activity change, negative = inhibition"
COC(=O)c1ccccc1O,,-0.4% (inactive)
CC(=O)Oc1ccc(C)cc1,inactive,
CC(C)=CCO,inactive,
Cc1ccc(C)c(OCCCC(C)(C)C(=O)O)c1,inactive,
C=C(C)C(=O)OCC(CC)(COC(=O)C(=C)C)COC(=O)C(=C)C,,-0.982% (inactive)
S=c1nc[nH]c2nc[nH]c12,inactive,
NC(CO)(CO)CO,inactive,
N=C(N)c1ccc(OCCCCCOc2ccc(C(=N)N)cc2)cc1,inactive,
CCCCCCCC(=O)OCC(O)CO (stereo not given),inactive,
O=C(OCc1ccccc1)c1ccccc1,inactive,
CN(C)c1ccc(C(=C2C=CC(=[N+](C)C)C=C2)c2ccccc2)cc1,16.8 µM (active),
Cc1ccc(C(=O)O)o1,inactive,
O=[Se](O)O,inactive,
CC(=O)c1nccs1,inactive,
CC12CCC(CC1)C(C)(C)O2,inactive,
O=C(O)c1cn(-c2ccc(F)cc2)c2cc(N3CCNCC3)c(F)cc2c1=O,inactive,
CC(=O)Nc1ccccc1,inactive,
